The values below come from PubChem BioAssay (Tox21).

A number with no mark means an inactive call. Results filed as inconclusive are left out. Calls of active or inactive are those of the source. Unless noted, calls follow the shape of the dose curve; as a rule, active = well fitted curve in the direction sought with a large enough effect in the repeat runs; inconclusive = weak or mixed curves; inactive = no such curve, though single readings can be large; an effect the other way counts as inactive or inconclusive.

Assay [1] can be described thus: qHTS assay for small molecules that induce genotoxicity in human embryonic kidney cells expressing luciferase-tagged ATAD5 (AID 651632). Also: nearly all actives have a fitted effect of over 15% in size. In a few lines:
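Luminescence read-out: after 16 hr compound exposure at 37C, ATAD5-luciferase HEK293T cells received Amplite, 30 min RT, then CCD imaging. A rise in signal marks genotoxic stress.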
A general note: Quantitative high-throughput screening tests each substance at several concentrations.

The nature of assay [2]: qHTS assay for small molecule agonists of the p53 signaling pathway - cell viability (AID 651633; calls by dose curve;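 also: p53RE-bla HCT reporter cells with a stable beta-lactamase p53 reporter; series mostly up to about 83 µM; nearly all actives have a fitted effect of over 30% in size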). In a few lines: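 p53RE-bla cells, seeded at 4,000 per well and rested 5 h at 37 C/5% CO2, received compounds in DMSO for 16 h at 37 C. CellTiter-Glo was then added, and luminescence was read after 30 min at room temperature to gauge cytotoxicity.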
Assay [3] in a line: qHTS assay for small molecules that induce genotoxicity in human embryonic kidney cells expressing luciferase-tagged ATAD5 - cell viability (AID 651634; calls by dose curve; also: nearly all actives have a fitted effect of over 25% in size). In a few lines:
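HEK293T ATAD5-luc cells, 2,000/well; compound 15.5 hr, 37C/5% CO2; CellTiter-Fluor 30 min, 37C; fluorescence read.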

Assay [4] in a line: qHTS assay for small molecule disruptors of the mitochondrial membrane potential - cell viability (AID 720634; calls by dose curve;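 also: human HepG2 liver cancer cells; series mostly up to about 83 µM; nearly all actives have a fitted effect of over 20% in size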). In a few lines:
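Luminescence from CellTiter-Glo (ATP content) gave viability in HepG2 cells, read in the same wells as the MMP dye assay after 1 hr compound exposure at 37 C.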

Assay [5] is described as follows: qHTS assay for small molecule disruptors of the mitochondrial membrane potential (AID 720635). Also: potency is read from the fitted curve at half-maximal effect. The gist of the method: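 HepG2 cells (2,000/well) attached overnight at 37C, then took compound for 1 hr at 37C, 5% CO2. Mito-MPS dye was added for 30 min; fluorescence was read at 490/535 nm (monomers) and 540/590 nm (aggregates).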
Assay [6] in a line: qHTS assay to test for compound auto fluorescence at 590 nm (red) in HepG2 cells (AID 720674). The gist of the method: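 Compound auto-fluorescence is scored relative to Rose Bengal sodium, measured at 540/590 nm in live HepG2 cultures after 1 hr compound contact (37 C, 5% CO2).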
Assay [7] can be described thus: qHTS assay to test for compound auto fluorescence at 535 nm (green) in HepG2 cells (AID 720675).
The nature of assay [8]: qHTS assay to test for compound auto fluorescence at 460 nm (blue) in HEK293 cells (AID 720678). In a few lines: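 Cells were seeded and left to adhere for 4-5 hr at 37C. Compounds were then pin-transferred. After an overnight incubation at 37C under 5% CO2, intrinsic fluorescence at 405/460 nm was measured and referenced to triamterene.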
Assay [9] is described as follows: qHTS assay to test for compound auto fluorescence at 590 nm (red) in HEK293 cells (AID 720679). The gist of the method: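 Each well held 2,000 HEK293 cells in medium containing 10% dialyzed FBS. Following 4-5 hr attachment at 37C, 23 nL test compound or DMSO was added; plates sat overnight, and red fluorescence (540/590nm) was recorded.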

Regarding `Nc1ccc(S(=O)(=O)Nc2ccc(Cl)nn2)cc1`, the Potency entry in assay [1], in [3] and in assay [5] was “inactive” each time. Further, the call in assay [2], in [4], in assay [6], in [7], in assay [8] and in assay [9] was inactive.

Turning to `CCCCCCOC(=O)CC`, the Potency entry in assay [1], in assay [3] and in assay [5] was “inactive” in each case. Also, the molecule was called inactive in assay [2], in [4], in assay [6], in assay [7], in [8] and in assay [9].

For `COC(=O)CCc1ccc(OCC(O)CNC(C)C)cc1` (centres undefined), the Potency entry in assay [1], in [3] and in [5] was “inactive” each time. Also, the molecule was classed as inactive in assay [2], in assay [4], in assay [6], in assay [7], in assay [8] and in [9].

Take `CC(CN)CC(C)(C)CCN` (centres undefined): the Potency entry in [1], in [3] and in assay [5] was “inactive” each time. Further, the molecule was classed as inactive in [2], in [4], in assay [6], in [7], in assay [8] and in assay [9].

`COc1ccc(S(=O)(=O)N2c3ccc(Cl)cc3[C@@](O)(c3ccccc3Cl)[C@H]2C(=O)N2CCC[C@@H]2C(N)=O)cc1OC`: the Potency result in [1], in assay [3] and in assay [5] was “inactive” each time. Further, the call in assay [2], in [4], in assay [6], in assay [7], in assay [8] and in [9] was inactive.

Consider `CCCCC(CC)COCCO` (centres undefined), for which the Potency entry in [1], in assay [3] and in assay [5] was “inactive” throughout. The call in assay [2], in assay [4], in assay [6], in assay [7], in assay [8] and in assay [9] was inactive.

Consider `C[Si](C)(C)C`, for which the Potency entry in [1], in assay [3] and in assay [5] was “inactive” in each case. For the same molecule, the call in [2], in assay [4], in assay [6], in assay [7], in [8] and in assay [9] was inactive.

In the case of `O=C(CS(=O)Cc1ccco1)NC/C=C\COc1cc(CN2CCCCC2)ccn1` (centres undefined), the Potency entry in [1], in assay [3] and in assay [5] was “inactive” in each case. In addition, the outcome in [2], in assay [4], in [6], in assay [7], in [8] and in assay [9] was inactive.

Consider `COc1ccc(Br)c(C)c1`, for which the Potency entry in assay [1], in assay [3] and in assay [5] was “inactive” in each case. Further, the molecule was called inactive in [2], in [4], in [6], in assay [7], in [8] and in assay [9].

In the case of `N[C@@H](COP(=O)(O)O)C(=O)O`, the Potency result in assay [1], in [3] and in [5] was “inactive” throughout. For the same molecule, the molecule was classed as inactive in assay [2], in [4], in assay [6], in assay [7], in assay [8] and in assay [9].

As for `CCOC(=O)[C@H](CCc1ccccc1)N[C@@H](C)C(=O)N1C(=O)N(C)C[C@H]1C(=O)O`, the Potency result in assay [1], in assay [3] and in [5] was “inactive” in each case. Further, the molecule was classed as inactive in assay [2], in assay [4], in [6], in assay [7], in [8] and in [9].

For the molecule `CC(C)CC(=O)O`, the Potency result in assay [1], in assay [3] and in assay [5] was “inactive” each time. The molecule was called inactive in assay [2], in [4], in [6], in assay [7], in [8] and in [9].

As for `C=C(C)C(=O)OCc1ccccc1`, the Potency entry in assay [1], in assay [3] and in assay [5] was “inactive” each time. In addition, the molecule was classed as inactive in assay [2], in [4], in assay [6], in [7], in [8] and in assay [9].

For the molecule `Cc1ccc2c(c1)OCC(=O)CO2`, the Potency result in assay [1], in [3] and in [5] was “inactive” throughout. In addition, the outcome in assay [2], in assay [4], in assay [6], in [7], in assay [8] and in [9] was inactive.

`CC(C)=O`: the Potency result in [1], in assay [3] and in assay [5] was “inactive” each time. For the same molecule, the molecule was called inactive in assay [2], in assay [4], in [6], in assay [7], in assay [8] and in [9].

Turning to `C=C(C)C(=O)OCCOP(=O)(O)OCCOC(=O)C(=C)C`, the Potency result in assay [1], in assay [3] and in [5] was “inactive” in each case. Moreover, the outcome in assay [2], in assay [4], in assay [6], in [7], in assay [8] and in [9] was inactive.

`CCCCCCOc1ccccc1C(N)=O`: the Potency entry in [1] and in assay [3] was “inactive” each time. Moreover, the molecule was called inactive in [2], in assay [4], in assay [6], in assay [7], in assay [8] and in [9]. Also, in assay [5], the Potency was 6.68 µM (active).

Consider `C[C@@H]1O[C@@H](O[C@@H]2[C@@H](O)[C@H](OCCc3ccc(O)c(O)c3)O[C@H](CO[C@@H]3O[C@H](CO)[C@@H](O)[C@H](O)[C@H]3O)[C@H]2OC(=O)/C=C/c2ccc(O)c(O)c2)[C@H](O)[C@H](O)[C@H]1O`, for which the Potency entry in assay [1], in assay [3] and in assay [5] was “inactive” throughout. Besides, the result in assay [2], in [4], in assay [6], in assay [7], in [8] and in assay [9] was inactive.

For the molecule `CC(=O)Nc1cccc(C)c1`, the Potency entry in assay [1], in assay [3] and in assay [5] was “inactive” throughout. Also, the outcome in assay [2], in [4], in [6], in assay [7], in assay [8] and in assay [9] was inactive.

Turning to `COc1ccc(OC)c(Cl)c1`, the Potency entry in [1] and in assay [3] was “inactive” throughout. Moreover, the result in [2], in assay [4], in assay [6], in assay [7], in [8] and in [9] was inactive.
